Data as given in ChEMBL document CHEMBL1157539, “Thousands of chemical starting points for antimalarial lead identification” (Nature, 2010).

Tests used:
Type in all cases: functional
[1] = system: Plasmodium falciparum; assay: GSK_TCMDC: Inhibition of Plasmodium falciparum 3D7 in whole red blood cells, using parasite LDH activity as an index of growth. Test compounds present at 2uM
[2] = system: Plasmodium falciparum; assay: GSK_TCMDC: Inhibition of Plasmodium falciparum Dd2 in whole red blood cells, using parasite LDH activity as an index of growth. Test compounds present at 2uM
[3] = system: HepG2; assay: GSK_TCMDC: Percent inhibition of human HepG2 cell line. Test compounds present at 10uM.

Row | Compound | Inhibition [1] [%] | Inhibition [2] [%] | Inhibition [3] [%]
1 | CCN(CCCN1CCCCC1)c1nccc(Nc2ccc(Cl)cc2)n1 | 89 | 63 | 19
2 | CC(C#N)Cc1ccc(-c2cnc(N)c3cc(-c4ccnc(N)n4)ccc23)cc1 (centres undefined) | 96 | 62 | 56
3 | COc1ccc2[nH]ccc(=NN=Cc3ccccc3)c2c1 | 100 | 99 | 0
4 | CCOc1cc(C(=O)NCCN(C(C)C)C(C)C)ccc1-c1nc2cc(Cl)ccc2[nH]1 | 100 | 90 | 4
5 | c1ccc(-c2nc(NCCCn3ccnc3)cc(-c3ccncc3)n2)cc1 | 100 | 100 | 42
6 | Nc1nc2ccc(S(=O)(=O)Nc3ccc(C(=O)N[C@@H](CCC(=O)O)C(=O)O)c(F)c3)cc2c(=O)[nH]1 | 97 | 16 | 37
7 | CCCSc1nc2c(c(=O)n1Cc1ccco1)C1(CCCCC1)Cc1ccccc1-2 | 100 | 95 | 0
8 | CC(C)(C)C(=O)Oc1ccc(CC2NCCc3cc(OC(=O)C(C)(C)C)c(OC(=O)C(C)(C)C)cc32)cc1OC(=O)C(C)(C)C (centres undefined) | 97 | 96 | 3
9 | COc1cc(Cc2cnc(N)nc2N)cc(OC)c1OCCCCCN1C(=O)c2ccccc2C1=O | 97 | 4 | 5
10 | CC(C)NCc1cccc(-c2cccc(NC(=O)c3ccc(C#N)cc3)c2)c1.O=C(O)C(F)(F)F | 97 | 20 | 18
11 | O=C(NCC1CCN(Cc2cccc(F)c2)C1)c1cc(-c2cccc(C(F)(F)F)c2)cs1.O=C(O)C(F)(F)F (centres undefined) | 96 | 10 | 31
12 | CN1CCN(c2cc(NC(=O)Nc3cccc(Cl)c3Cl)ccc2Cl)CC1.Cl | 100 | 21 | 2
13 | CC(=O)Nc1nc(C(=O)Nc2ccc(-c3cccc(-c4nc5ccccc5[nH]4)c3)cc2)cs1 | 99 | 83 | 68
14 | O=C(CCc1cccc(O)c1)NCC(NCCCNc1cc(=O)c2ccccc2[nH]1)c1cc(Br)cc(Br)c1 (centres undefined) | 86 | 37 | 0
15 | COc1ccc2nc(-c3cc(-c4ccc(NC(=O)CN5CCOCC5)cc4)cnc3N)[nH]c2c1 | 100 | 72 | 52
16 | Cc1nc(-c2nc(N3CCC(O)CC3)ncc2-c2ccsc2)sc1C | 83 | 35 | 6
17 | CN1CCN(CCCN(Cc2ccc(-c3ccc(CNCc4ccc5c(c4)OCO5)cc3)cc2)C(=O)Nc2ccccc2)CC1.O=C(O)C(F)(F)F | 94 | 77 | 36
18 | Cc1nnc2c(NC(=O)NC(C)C)cc3cc(-c4ccc(CN5CCCCC5)cc4)ccc3n12 | 87 | 8 | 70
19 | Fc1ccc(CNc2nc(-c3ccc(F)c(C(F)(F)F)c3)n(-c3cccc(C(F)(F)F)c3)n2)cc1 | 95 | 80 | 0
20 | CCNC(=O)Nc1ccc(-c2cnc(N)c(-c3nc4ccc(OC)cc4[nH]3)c2)cc1 | 100 | 43 | 51
21 | O=C(CSc1nc2ccccc2c(=O)n1CC1CCCO1)Nc1cc(C(F)(F)F)ccc1Cl (centres undefined) | 97 | 95 | 12
22 | CN(C)Cc1cccc(-c2ccc3ccnc(N)c3c2)c1 | 99 | 74 | 21
23 | CCCCCCN1CCN(Cc2cccc(NC(=O)c3ccc(Cl)c(Cl)c3)c2)CC1.O=C(O)C(F)(F)F | 85 | 51 | 31
24 | CCN(CC)CCOc1ccc(C(O)(C#CC(O)(c2ccc(C)cc2)c2ccc(OCCN(CC)CC)cc2)c2ccc(C)cc2)cc1 (centres undefined) | 97 | 98 | 94
25 | Cc1cccc2nc(-c3ccc(-c4cccc(CNCc5cnn(-c6ccccc6)n5)c4)s3)[nH]c12.O=C(O)C(F)(F)F | 98 | 58 | 40
26 | CN1CCN(c2cccc(-c3nnc(-c4cccc(OCC(=O)NCc5ccc(C(F)(F)F)cc5)c4)o3)c2)CC1 | 98 | 86 | 10
27 | CCOc1ccc2[nH]c(C)cc(=NN=Cc3cccnc3)c2c1 | 100 | 100 | 18
28 | CC(=O)Nc1ncc(C(=O)Nc2cccc(-c3cccc(-c4nc5cc(C(F)(F)F)ccc5[nH]4)c3)c2)s1 | 100 | 99 | 76
